# Assay outcomes as filed in PubChem BioAssay.
# Most compounds without a hit are left out; they make up all but 3.9% or so of the library.
# GDH-TPI counter-1 = inhibits GDH-TPI coupling enzymes, artifact for Mtb FBA screen; inhibition, % at 4.8 µM; hit rate 1.2% among 360,000; GDH-TPI coupled enzyme counterscreen, NADH absorbance;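 note: 0% = DMSO wells and 100% = wells lacking the enzyme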
# Vc quorum ag = inducers of Vibrio cholerae quorum light production without autoinducers; hit rate 0.16% among 350,000; V. cholerae BH1578 lux reporter, luminescence, 6 h; activation, % at 18.7 µM; AID 588436; in the data active = activation mostly above about 9.7%, no sharp cut-off
# CCHF vOTU inh = CCHFV vOTU protease inhibition | Pep-AMC fluorescence | inhibition, % at 11.5 µM | hit rate 0.55% among 370,000 | AID 651958; note: 0% = vehicle wells with enzyme and 100% = no enzyme wells
# Mtb FBA inh = inhibits M. tuberculosis FBA enzyme; P9WQA3; AID 588726; purified M. tuberculosis FBA, fluorescence read-out; inhibition, % at 1 µM; hit rate 2.3% among 360,000; in the data active = inhibition above about 27%;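 note: 0% = vehicle and 100% = reference inhibitor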
# Target sequence (P9WQA3 whole entry, looked up): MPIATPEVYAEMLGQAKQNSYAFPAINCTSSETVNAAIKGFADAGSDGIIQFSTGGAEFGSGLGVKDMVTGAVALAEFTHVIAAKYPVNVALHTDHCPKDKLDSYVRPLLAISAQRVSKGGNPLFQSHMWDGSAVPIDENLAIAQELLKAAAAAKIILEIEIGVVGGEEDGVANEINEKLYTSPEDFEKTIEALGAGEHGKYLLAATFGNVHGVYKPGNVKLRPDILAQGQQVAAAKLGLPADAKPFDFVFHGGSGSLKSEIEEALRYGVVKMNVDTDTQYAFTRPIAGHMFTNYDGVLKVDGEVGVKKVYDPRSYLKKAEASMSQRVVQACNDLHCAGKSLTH
# Mtb FBA confirm = Mtb FBA inhibition, confirmed; shares compounds with Mtb FBA inh; purified M. tuberculosis FBA, fluorescence read-out; inhibition, % at 1 µM; hit rate 78% among 5,600; AID 651616; in the data active = inhibition above about 27%;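 note: 0% = vehicle wells and 100% = reference inhibitor wells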
# GDH-TPI counter-2 = counter-screen for M. tuberculosis FBA inhibitors: GDH-TPI coupled enzyme inhibition; shares compounds with Mtb FBA inh; GDH-TPI coupled enzyme counterscreen, fluorescence; inhibition, % at 1 µM; hit rate 81% among 5,600; AID 652141; in the data active = inhibition above about 10%
# * = called active by the depositor; i = inactive; / = no result shown; + = active, no number. Cut-off read from the data, not from the text of the source, unless noted: active = inhibition above about 30%; inactive = the rest.
SMILES,GDH-TPI counter-1,Vc quorum ag,CCHF vOTU inh,Mtb FBA inh,Mtb FBA confirm,GDH-TPI counter-2
OCc1ccccc1-c1cnc2cccnn12,9,0,-148,105*,113*,86*
CCCN(CCC)CCNC(=O)C1CCN(S(=O)(=O)c2cccc3nsnc23)CC1,15,-1,-12,1,/,/
COC(=O)c1ccccc1SCc1csc(C)n1,-2,0,-15,1,/,/
O=S(=O)(c1ccc(F)cc1)N1CN2CCN(C2)C1,14,i,-10,30*,5,-1
O=C(Nc1cccc2ccccc12)N1CC=C(c2ccccc2)CC1,-1,4,0,33*,55*,68*
COC(=O)C1CCN(C(=O)COC(=O)c2oc3ccc(OC)cc3c2C)CC1,2,0,-30,51*,108*,103*
OC[C@@H]1[C@@H](c2ccc(Cl)cc2)C(c2cccc(Cl)c2)=NN1c1ccccc1,-4,-1,-46,63*,158*,102*
O=C(NCCCN1CCOCC1)c1cccc(NC(=O)c2ccccc2)c1,7,0,-14,1,/,/
COc1ccc(C(=O)CSc2nnc(C3CC3)n2N)cc1,-3,i,5,0,/,/
CC(=O)c1ccc(NC(=O)COC(=O)C2C3CC4OC(=O)C2C4C3)cc1 (stereo not drawn),3,0,12,4,/,/
Cc1nc2scc(C)n2c(=O)c1S(=O)(=O)NC(C)c1ccccc1 (stereo not drawn),27,0,-3,37*,40*,37*
COc1ccc(OC)c(CCNC(=O)c2ccc3c(c2)N(Cc2ccc(F)cc2)CCS3)c1,1,-1,/,22,/,/
COc1ccc2c(C)cc(=O)[nH]c2c1,21,-2,12,-6,/,/
COc1ccc(CC(=O)Nc2ccc(-c3cn4ccccc4n3)cc2)cc1OC,16,0,7,71*,-6,-6
COc1ccc([N+](=O)[O-])cc1N(CC(=O)NCc1ccco1)S(C)(=O)=O,11,0,10,-1,/,/
COc1ccc2cc(C(=O)NCc3ccccc3CN3CCCC3)ccc2c1,9,-1,6,33*,115*,104*
Cc1ccc(CNCc2cc3c(C(C)(C)C)nn(-c4ccccc4)c3[nH]c2=O)cc1,6,i,-17,2,/,/
Cc1nc2nc(NCc3cccs3)nn2c(C)c1Cl,3,0,-23,35*,62*,41*
CC1CCc2nc(/C(C#N)=C/c3ccncc3)sc2C1 (stereo not drawn),9,i,-10,28*,9,-4
COc1ccc(OC)c(-c2csc(NC(=O)c3ccccc3F)n2)c1,17,0,0,2,/,/
CCc1nnc(NC(=O)c2sc3nc4c(cc3c2N)CCCCCC4)s1,13,0,-13,61*,7,-7
Cc1cccc(C(=O)Nc2cccc(C(=O)N/N=C/c3ccccn3)c2)c1,1,-8,20,48*,6,-11
C=CCSc1nc(N)c2c3c(sc2n1)CN(C)CC3,14,-1,-11,21,/,/
CCn1c(CC(=O)Nc2ccccc2)nnc1SCC(=O)Nc1nncs1,8,-6,9,-1,/,/
COCC(=O)N1C[C@H](C)[C@H](OC)CN(C)C(=O)c2cc(NC(=O)Nc3cccc(F)c3)ccc2OC[C@@H]1C,/,/,1,/,/,/
SMILES,GDH-TPI counter-1,Vc quorum ag,CCHF vOTU inh,Mtb FBA inh,Mtb FBA confirm,GDH-TPI counter-2
Cc1ccc(CCNC(=O)c2coc3nc4ccccc4nc23)cc1,10,-6,0,58*,99*,72*
Cc1c(CCC(=O)NCC(=O)NCC(=O)O)c(=O)oc2cc3oc4c(c3cc12)CCCC4,21,i,-28,35*,-3,-4
Cc1ccc(S(=O)(=O)NN2C(=O)c3ccccc3NC2(C)C)cc1,4,0,-91,36*,+,+
CCc1ccc(CN2C(=O)c3ccccc3C2C(=O)NC(C)CC)cc1 (stereo not drawn),5,-1,-11,105*,48*,44*
O=C(CCN1C(=O)c2ccccc2S1(=O)=O)N1CCN(c2ccc(F)cc2)CC1,0,5,5,1,/,/
CCc1ccc2nc(N=C(N)N)nc(C)c2c1,6,0,-2,40*,177*,133*
O=C(c1cccs1)N1CCc2c([nH]c3ccccc23)C1c1ccccn1 (stereo not drawn),7,/,-3,34*,1,-5
O=C(O)c1cc(-c2ccc3c(c2)OCO3)nc2ccc(Cl)cc12,19,i,13,21,/,/
Cc1cc(OCC(=O)Nc2ccc(CN3CCOCC3)cc2)c2c(C)cc(=O)oc2c1,-2,-1,-20,77*,52*,33*
COc1ccc(C(C)=O)cc1COC(=O)CCC(=O)c1cccs1,-3,i,14,1,/,/
S=c1[nH]nc(-c2c[nH]c3ccccc23)o1,3,-2,6,50*,0,-2
CCn1c2ccccc2c2cc(/C=N/n3c(C)nnc3C)ccc21,26,i,-50,40*,62*,48*
Cc1cc(C)c2nc3nc(C)c(C)cc3c(N)c2c1,-5,-1,-74,29*,76*,48*
CCCn1nc2cc(C(=O)NCC34CC5CC(CC(C5)C3)C4)ccc2c1OCC,9,i,-21,29*,4,-3
COc1cccc2cc(-c3ccccc3)c(=O)oc12,-1,i,6,3,/,/
COc1ccc(CNC(=O)CCSCc2cccc(Cl)c2)c(OC)c1,3,-3,6,2,/,/
CCOc1c2ccc(C(=O)NC3CCCc4ccccc43)cc2nn1C (stereo not drawn),5,0,-52,59*,30*,22*
COc1cc(OC)c(Cl)cc1N,-2,-10,1,45*,67*,51*
CCOC(=O)C(C)Oc1ccc2c(CC)cc(=O)oc2c1C (stereo not drawn),2,2,3,31*,74*,72*
COc1ccc(/C=C/c2nnc(NC(=O)CSc3ccc(C)cc3)s2)cc1,-6,-3,-10,2,/,/
CN1c2ccccc2Oc2nnc(Cl)cc21,7,0,-48,28*,51*,38*
CCCCNc1ncnc2sc3c(c12)CCN(CCC)C3,9,i,-12,34*,99*,89*
CN1CN(C)c2cccc3cccc1c23,16,i,-85,98*,48*,40*
O=c1c2ccccc2nc(-c2ccccc2)n1-c1ccccc1,13,0,-4,2,/,/
CCn1c(C(=O)OC)cc2c1ccn2-c1ccc(F)cc1,14,i,18,-7,/,/
Cc1cc(-c2n[nH]c(=S)n2/N=C/C(Cl)=C/c2ccccc2)n[nH]1,16,-1,1,2,/,/
CC(NC(=O)CCNS(=O)(=O)c1ccccc1)c1ccccc1 (stereo not drawn),8,-1,5,1,/,/
Cc1ccc(S(=O)(=O)Cc2cn3cccnc3n2)cc1,1,4,-51,92*,50*,32*
